Bioassay records (PubChem)
The list is not random: actives were taken first. Their share in the collection is about 1%.
Yeast superoxide: lowers age-related superoxide in aged yeast cells. S. cerevisiae aged cells, superoxide DHE fluorescence; hits give low values. hit rate 0.18% among 330,000. superoxide response (% of plate mean), % at 10 µM;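 active = superoxide response under a set limit, about three screen SD below normal, cut at about 65% in these data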;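 note: yeast aged for seven days with compound at 30 °C before DHE staining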
hiPSC survival: hiPSC single-cell survival enhancement; ATPlite luminescence; 100% = ROCK inhibitor wells, 0% = DMSO; hit rate 0.044% among 360,000; AID 602274; survival enhancement, % at 20 µM; in the data active = survival enhancement above about 18%;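 note: cells exposed to compounds for 16 hours before the ATP read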
Fh CTSL1 inh: blocks F. hepatica cathepsin L1 in PFM18AAP counter-screen | recombinant F. hepatica cathepsin L1, Z-Leu-Arg-MCA fluorescence | inhibition, % at 5.96 µM | hit rate 0.49% among 300,000;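 active = inhibition above the mean of all tested compounds plus 3 SD, set per screening campaign, cut at about 17% in these data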
V-ATPase pH: regulators of yeast V-ATPase proton transport; S. cerevisiae, pHLuorin cytosolic pH fluorescence; response, % at 10 µM; hit rate 0.37% among 350,000; AID 504577; in the data active = response mostly above about 7.3%, no sharp cut-off; inactive = mostly below about 5.4%; note: actives read high
V-ATPase pH SP: modulates yeast V-ATPase proton transport; response, % at 10 µM; S. cerevisiae pHLuorin cytosolic pH; shares compounds with V-ATPase pH; hit rate 2% among 980; AID 602197; in the data active = response above about 24%
Of the large screens only hits and unclear results are named; the others gave an inactive call (follow-up assays come after a bar, where shown).

COc1cccc(-n2c(CCn3nc(C)c([N+](=O)[O-])c3C)n[nH]c2=S)c1	V-ATPase pH 9.7 | V-ATPase pH SP inactive
COc1ccc(NC(=O)CCCn2c(=S)[nH]c3ccccc3c2=O)cc1	none
COc1ccc(OCc2nn3c(-c4ccccn4)nnc3s2)cc1	V-ATPase pH 9.5 | V-ATPase pH SP inactive
CN(C(=O)CSc1nc(N)c2c3c(sc2n1)CSC(C)(C)C3)c1ccccc1	V-ATPase pH 9.8 | V-ATPase pH SP inactive
COc1ccc(N2CCN(C(CNS(C)(=O)=O)c3ccco3)CC2)cc1 (stereo not given)	none
Cc1onc(C(=O)NCc2cccs2)c1[N+](=O)[O-]	none
Cc1cccc(NCCC(=O)c2ccc([N+](=O)[O-])cc2)c1C	V-ATPase pH 95.9 | V-ATPase pH SP inactive
COc1ccc(-c2nnc3sc(COc4ccccc4)nn23)cc1	none
CCOC(=O)Nc1ccc2c(c1)N(C(=O)CCN(CC)CC)c1ccccc1CC2	V-ATPase pH 7.8 | V-ATPase pH SP inactive
COc1ccc(S(=O)(=O)N2CCOCC2)cc1NC(=O)c1cccc2c(=O)c(C)c(-c3ccccc3)oc12	none
O=C(O)C1CC=CCC1C(=O)NNc1c(Cl)cc(Cl)cc1Cl (stereo not given)	V-ATPase pH 11.6 | V-ATPase pH SP inactive
Cc1nnc(SC(C)C(=O)N(C)C2CCCCC2)n1N (stereo not given)	V-ATPase pH 7.1 (no result: Fh CTSL1 inh) | V-ATPase pH SP inactive
O=C(Nc1ccccc1Cl)c1c(F)c(F)c(F)c(F)c1F	none
COC(=O)C1=C(C)N(c2ccc(F)cc2)C(=O)C1	none
CCC(C(=O)N1CCN(Cc2ccc3c(c2)OCO3)CC1)n1nnc2ccccc2c1=O (stereo not given)	none (no result: Yeast superoxide, Fh CTSL1 inh)
COC(=O)C1=C(C)Nc2c(c(=O)n(C)c(=O)n2C)C1c1ccc(Cl)cc1 (stereo not given)	none
O=C1c2ccccc2C(=O)C12OC(c1ccccc1)C1(C(=O)c3ccccc3C1=O)C2c1ccc([N+](=O)[O-])cc1 (stereo not given)	none
COc1ccccc1CN1CC(C(=O)NCCCc2ccc(F)cc2)CCC1=O (stereo not given)	V-ATPase pH 12.6 | V-ATPase pH SP inactive
COc1ccc(C(=O)Oc2ccc3ccc(=O)oc3c2)cc1OC	none
O=C(Cc1ccc2c(c1)OCCO2)N1CCN(S(=O)(=O)c2ccccc2C(F)(F)F)CC1	V-ATPase pH 11.7 | V-ATPase pH SP inactive
O=C(O)CNC(=O)C(c1ccccc1)c1ccccc1	V-ATPase pH 11.4 | V-ATPase pH SP inactive
CCCC(=O)Nc1ccc2c(c1)nc1n2CCOC1	none
CC(Oc1ccc(Br)cc1)C(=O)Nc1cc(S(=O)(=O)N2CCOCC2)ccc1N1CCCC1 (stereo not given)	none
NC(=O)c1ccccc1OCC(=O)Nc1ccc2c(c1)OCCO2	V-ATPase pH 7.3 (no result: Yeast superoxide, Fh CTSL1 inh) | V-ATPase pH SP inactive
COc1ccccc1N1CCN(C(=O)C2CCN(S(=O)(=O)c3ccc4c(c3)CC(C)N4C(=O)C3CC3)CC2)CC1 (stereo not given)	V-ATPase pH 13.6 | V-ATPase pH SP inactive
C[C@@H](C(=O)N1CCN(Cc2ccc3c(c2)OCO3)CC1)n1nnc2ccccc2c1=O	V-ATPase pH 24.3 | V-ATPase pH SP inactive
Cc1ccc(NC(=S)N(Cc2cccc(Br)c2)CC2CCC(C(=O)O)CC2)cc1Cl (stereo not given)	none
CC1CN(C2CCN(C(=O)c3ccccc3)CC2)CC(C)O1 (stereo not given)	V-ATPase pH 9.3 | V-ATPase pH SP inactive
O=C(COc1coc(CN2CCCc3ccccc32)cc1=O)Nc1ccc([N+](=O)[O-])cc1	V-ATPase pH 7.4 | V-ATPase pH SP inactive
CCOC(=O)C(Cc1ccc(O)cc1)NC(=O)c1cc2c(cn1)[nH]c1ccccc12 (stereo not given)	none (no result: Yeast superoxide, Fh CTSL1 inh, V-ATPase pH)
O=C(Nc1cccc(Cl)c1Cl)c1ccccc1OCC(=O)N1CCOCC1	V-ATPase pH 11.2 | V-ATPase pH SP inactive
O=C(NCCc1ccccc1)C(=O)N/N=C/c1ccccc1C(F)(F)F	V-ATPase pH 9.6 | V-ATPase pH SP inactive
Cc1[nH]c2ccccc2c1/C=N/NC(=O)c1cc(C(C)C)[nH]n1	none
Cc1ccccc1NC(=O)C(C)SCc1ccccc1 (stereo not given)	none
COc1ccc(C(=O)Oc2c(C)occc2=O)cc1OC	V-ATPase pH 21.0 | V-ATPase pH SP inactive
CC(SCc1ccccc1)C(=O)Nc1ccccc1Br (stereo not given)	V-ATPase pH 11.4 | V-ATPase pH SP inactive
CN(C(=O)c1ccc(NC(=O)Cc2ccc(NC(=O)C3CCCN(C(=O)C4CCCC4)C3)cc2)cc1)C1CC1 (stereo not given)	V-ATPase pH 19.8 (no result: Fh CTSL1 inh) | V-ATPase pH SP inactive
COc1ccc(C(=O)CSc2nnc(CNC(=O)c3ccc(S(=O)(=O)N(C)C)cc3)o2)cc1	none
CC(=O)C1=CCC(c2ccc(Cl)cc2)N(S(=O)(=O)c2ccccc2)C1 (stereo not given)	none (no result: Yeast superoxide, Fh CTSL1 inh, V-ATPase pH)
N#Cc1c(NC2CCCCC2)nc(-c2ccco2)c2c1CCCC2	none
